Measurements taken from PubChem BioAssay (NCI).
About 79,000 compounds went through this panel and 15% of them were active in at least one assay; those are over-represented in the sample as a whole. A number with no mark means an inactive call. The source made the active and inactive calls. Rule as the data show it: active = growth inhibition above about 70%; inactive = the rest.

Key:
[1] = NCI Yeast Anticancer Drug Screen. Data for the wt1 strain (AID 149);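 also: 0% = growth of vehicle-treated wt1 cultures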; conditions: S. cerevisiae wt1 strain (SPY 50644) growth inhibition, stronger effect = higher value
Method in brief: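 Measured: growth of wt1 yeast under compound versus vehicle treatment, reported as inhibition.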

[2] = NCI Yeast Anticancer Drug Screen. Data for the rad50EPP+ strain (AID 151);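 also: 0% = growth of vehicle-treated control cultures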; conditions: S. cerevisiae rad50 mutant strain, stronger effect = higher value
Method in brief: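 Measured: growth inhibition of rad50EPP+ yeast. Reference: vehicle-treated controls. Screen uses strains with defined genetic alterations in DNA damage repair or cell cycle control.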

[3] = NCI Yeast Anticancer Drug Screen. Data for the mgt1 strain (AID 153); conditions: S. cerevisiae mgt1 mutant growth inhibition, stronger effect = higher value
Method in brief: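 Compounds were applied to mgt1 mutant yeast, and growth was then compared against vehicle-treated control cultures to give percent inhibition.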

[4] = NCI Yeast Anticancer Drug Screen. Data for the rad50 strain (AID 155);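 also: 0% = growth of vehicle-only cultures of the same strain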; conditions: S. cerevisiae rad50 strain growth inhibition, stronger effect = higher value
Method in brief: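 Growth of the mutant yeast was measured after compound exposure and referenced to vehicle-treated cultures.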

[5] = NCI Yeast Anticancer Drug Screen. Data for the mec2-1 strain (AID 157); conditions: S. cerevisiae mec2-1 strain, stronger effect = higher value
Method in brief: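 Compounds were applied to mec2-1 yeast cells. Their growth was then compared with that of vehicle-treated cultures to give growth inhibition.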

[6] = NCI Yeast Anticancer Drug Screen. Data for the rad14 strain (AID 159);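 also: 0% = growth of vehicle-treated control cultures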; conditions: S. cerevisiae rad14 strain growth inhibition, stronger effect = higher value
Method in brief: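 Here, inhibition of yeast growth was measured after compound exposure, using a strain with a genetic defect in DNA damage repair and vehicle-treated cultures as the reference.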

[7] = NCI Yeast Anticancer Drug Screen. Data for the CLN2oe strain (AID 163);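 also: 0% = growth of vehicle-only control cultures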; conditions: S. cerevisiae CLN2oe strain, stronger effect = higher value
Method in brief: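 Cells of an engineered yeast line with disturbed cell-cycle regulation are treated with compound. Inhibition of growth is then calculated relative to the vehicle-treated reference.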

[8] = NCI Yeast Anticancer Drug Screen. Data for the cln2 rad14 strain (AID 165);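 also: 0% = growth equal to vehicle treated cultures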; conditions: S. cerevisiae cln2 rad14 strain, stronger effect = higher value
Method in brief: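 Strain: cln2 rad14 yeast, altered in cell cycle control and DNA damage repair. Read-out: growth inhibition vs vehicle.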

[9] = NCI Yeast Anticancer Drug Screen. Data for the bub3 strain (AID 167); conditions: S. cerevisiae bub3 mutant strain, stronger effect = higher value
Method in brief: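 Whole-cell yeast assay. The mutant strain was incubated with compounds, and growth inhibition was determined by comparison with vehicle-treated cells.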

[10] = NCI Yeast Anticancer Drug Screen. Data for the wt2 strain (AID 169);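 also: 0% = growth of vehicle-treated yeast cultures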; conditions: S. cerevisiae wt2 strain growth inhibition, stronger effect = higher value
Method in brief: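 Growth of compound-treated yeast is measured and expressed as inhibition relative to vehicle-only controls.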

[11] = NCI Yeast Anticancer Drug Screen. Data for the mlh1 strain (AID 171);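 also: 0% = growth of vehicle-treated control cultures of the same strain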; conditions: S. cerevisiae mlh1 strain growth inhibition, stronger effect = higher value
Method in brief: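 Test agents were incubated with yeast bearing a defined DNA damage repair or cell cycle control alteration; values are growth inhibition normalised to vehicle-treated cultures.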

[12] = NCI Yeast Anticancer Drug Screen. Data for the sgs1 strain (AID 173);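 also: 0% = growth of vehicle-only control cultures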; conditions: S. cerevisiae sgs1 mutant, stronger effect = higher value
Method in brief: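 Strain with an altered DNA repair or cell cycle pathway exposed to compound. Growth then measured. Value = inhibition versus vehicle control.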

[13] = NCI Yeast Anticancer Drug Screen. Data for the mlh1 rad18 strain (AID 175); conditions: S. cerevisiae mlh1 rad18 strain growth inhibition, stronger effect = higher value
Method in brief: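 A repair-deficient yeast strain is exposed to test compound, and growth is scored relative to vehicle-treated controls.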

[14] = NCI Yeast Anticancer Drug Screen. Data for the rad18 strain (AID 177); conditions: S. cerevisiae rad18 mutant growth inhibition, stronger effect = higher value
Method in brief: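 DNA-repair-defective yeast; compound treatment; growth inhibition scored against vehicle.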

[15] = NCI Yeast Anticancer Drug Screen. Data for the sgs1 mgt1 strain (AID 161);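 also: 0% = growth of cultures given vehicle only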; conditions: S. cerevisiae sgs1 mgt1 strain, stronger effect = higher value
Method in brief: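 Compounds are added to genetically altered yeast, and growth is compared with cultures given vehicle alone to give percent inhibition.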

[16] = at 5.0 µM (retest, dose inferred, filed as 0.5)
[17] = at 50.0 µM (retest, dose inferred, filed as 5.0)

In the case of `O=C(Nc1ccn(C2CC(O)C(COC(c3ccccc3)(c3ccccc3)c3ccccc3)O2)c(=O)n1)c1ccccc1` (stereo not given), the growth inhibition ([1]; at 1.2 µM) is reported as -40%, the growth inhibition ([1]; at 3.7 µM) is reported as -22% and the growth inhibition ([1]; at 11.0 µM) is reported as 94% (active). For the same molecule, the growth inhibition ([1]; at 33.0 µM) was 94% (active), the growth inhibition ([1]; at 100.0 µM) was 89% (active) and the growth inhibition ([2]; at 1.2 µM) was -26%. It also gave a growth inhibition ([2]; at 3.7 µM) of -10%, a growth inhibition ([2]; at 11.0 µM) of -9% and a growth inhibition ([2]; at 33.0 µM) of 10%. The growth inhibition ([2]; at 100.0 µM) was -15%, the growth inhibition ([3]; at 1.2 µM) was -22% and the growth inhibition ([3]; at 3.7 µM) was 14%. For the same molecule, the growth inhibition ([3]; at 11.0 µM) was 81% (active), the growth inhibition ([3]; at 33.0 µM) was 82% (active) and the growth inhibition ([3]; at 100.0 µM) was 79% (active). For the same molecule, the growth inhibition ([4]; at 1.2 µM) was -44%, the growth inhibition ([4]; at 3.7 µM) was 20% and the growth inhibition [4, 16] was 85% (active). The growth inhibition ([4]; at 11.0 µM) was 89% (active), the growth inhibition ([4]; at 33.0 µM) was 87% (active) and the growth inhibition [4, 17] was 94% (active). The growth inhibition ([4]; at 50.0 µM) was 43.2%, the growth inhibition ([4]; at 100.0 µM) was 83% (active) and the growth inhibition ([5]; at 1.2 µM) was -43%. For the same molecule, the growth inhibition ([5]; at 3.7 µM) was -1%, the growth inhibition [5, 16] was 64% and the growth inhibition ([5]; at 11.0 µM) was 91% (active). The growth inhibition ([5]; at 33.0 µM) was 91% (active), the growth inhibition [5, 17] was 83% (active) and the growth inhibition ([5]; at 50.0 µM) was 97.6% (active). The growth inhibition ([5]; at 100.0 µM) was 88% (active), the growth inhibition ([6]; at 1.2 µM) was -32% and the growth inhibition ([6]; at 3.7 µM) was 9%. The growth inhibition ([6]; at 11.0 µM) was 78% (active), the growth inhibition ([6]; at 33.0 µM) was 81% (active) and the growth inhibition ([6]; at 100.0 µM) was 78% (active). The growth inhibition ([7]; at 1.2 µM) was -15%, the growth inhibition ([7]; at 3.7 µM) was 36% and the growth inhibition ([7]; at 11.0 µM) was 96% (active). For the same molecule, the growth inhibition ([7]; at 33.0 µM) was 94% (active), the growth inhibition ([7]; at 100.0 µM) was 92% (active) and the growth inhibition [8, 16] was 83% (active). The growth inhibition [8, 17] was 96% (active), the growth inhibition ([8]; at 50.0 µM) was 92.8% (active) and the growth inhibition ([9]; at 1.2 µM) was -34%. For the same molecule, the growth inhibition ([9]; at 3.7 µM) was -11%, the growth inhibition [9, 16] was 89% (active) and the growth inhibition ([9]; at 11.0 µM) was 81% (active). For the same molecule, the growth inhibition ([9]; at 33.0 µM) was 84% (active), the growth inhibition [9, 17] was 95% (active) and the growth inhibition ([9]; at 50.0 µM) was 81.5% (active). For the same molecule, the growth inhibition ([9]; at 100.0 µM) was 82% (active), the growth inhibition ([10]; at 1.2 µM) was -15% and the growth inhibition ([10]; at 3.7 µM) was 1%. For the same molecule, the growth inhibition ([10]; at 11.0 µM) was 81% (active), the growth inhibition ([10]; at 33.0 µM) was 84% (active) and the growth inhibition ([10]; at 100.0 µM) was 79% (active). For the same molecule, the growth inhibition ([11]; at 1.2 µM) was -43%, the growth inhibition ([11]; at 3.7 µM) was -19% and the growth inhibition ([11]; at 11.0 µM) was 74% (active). For the same molecule, the growth inhibition ([11]; at 33.0 µM) was 79% (active), the growth inhibition ([11]; at 100.0 µM) was 74% (active) and the growth inhibition ([12]; at 1.2 µM) was 6%. The growth inhibition ([12]; at 3.7 µM) was 3%, the growth inhibition ([12]; at 11.0 µM) was 84% (active) and the growth inhibition ([12]; at 33.0 µM) was 85% (active). The growth inhibition ([12]; at 100.0 µM) was 79% (active), the growth inhibition [13, 16] was 87% (active) and the growth inhibition [13, 17] was 95% (active). The growth inhibition ([13]; at 50.0 µM) was 94.8% (active), the growth inhibition ([14]; at 1.2 µM) was -35% and the growth inhibition ([14]; at 3.7 µM) was 21%. For the same molecule, the growth inhibition ([14]; at 11.0 µM) was 86% (active), the growth inhibition ([14]; at 33.0 µM) was 85% (active) and the growth inhibition ([14]; at 100.0 µM) was 83% (active).

Work on `CN(C)CCC(=O)c1c[nH]c2ccccc12` yielded a growth inhibition ([1]; at 1.2 µM) of -18%, a growth inhibition ([1]; at 3.7 µM) of -7% and a growth inhibition ([1]; at 11.0 µM) of -7%. It also gave a growth inhibition ([1]; at 33.0 µM) of -19%, a growth inhibition ([1]; at 100.0 µM) of 18% and a growth inhibition ([2]; at 1.2 µM) of -17%. It also gave a growth inhibition ([2]; at 3.7 µM) of 24%, a growth inhibition ([2]; at 11.0 µM) of 16% and a growth inhibition ([2]; at 33.0 µM) of 39%. It also gave a growth inhibition ([2]; at 100.0 µM) of 54%, a growth inhibition ([3]; at 1.2 µM) of -38% and a growth inhibition ([3]; at 3.7 µM) of -10%. For the same molecule, the growth inhibition ([3]; at 11.0 µM) was -39%, the growth inhibition ([3]; at 33.0 µM) was -16% and the growth inhibition ([3]; at 100.0 µM) was 18%. For the same molecule, the growth inhibition ([4]; at 1.2 µM) was -21%, the growth inhibition ([4]; at 3.7 µM) was -17% and the growth inhibition [4, 16] was 82% (active). For the same molecule, the growth inhibition ([4]; at 11.0 µM) was -26%, the growth inhibition ([4]; at 33.0 µM) was 5% and the growth inhibition [4, 17] was 98% (active). For the same molecule, the growth inhibition ([4]; at 50.0 µM) was 73.5% (active), the growth inhibition ([4]; at 100.0 µM) was 49% and the growth inhibition ([5]; at 1.2 µM) was -41%. It also gave a growth inhibition ([5]; at 3.7 µM) of -35%, a growth inhibition [5, 16] of 67% and a growth inhibition ([5]; at 11.0 µM) of -24%. The growth inhibition ([5]; at 33.0 µM) was -8%, the growth inhibition [5, 17] was 98% (active) and the growth inhibition ([5]; at 50.0 µM) was 37.7%. The growth inhibition ([5]; at 100.0 µM) was 64%, the growth inhibition ([6]; at 1.2 µM) was -23% and the growth inhibition ([6]; at 3.7 µM) was -29%. For the same molecule, the growth inhibition ([6]; at 11.0 µM) was -9%, the growth inhibition ([6]; at 33.0 µM) was -2% and the growth inhibition ([6]; at 100.0 µM) was 18%. For the same molecule, the growth inhibition [15, 16] was 15%, the growth inhibition [15, 17] was 57% and the growth inhibition ([15]; at 50.0 µM) was 63%. It also gave a growth inhibition ([7]; at 1.2 µM) of -11%, a growth inhibition ([7]; at 3.7 µM) of -14% and a growth inhibition ([7]; at 11.0 µM) of -14%. The growth inhibition ([7]; at 33.0 µM) was -6%, the growth inhibition ([7]; at 100.0 µM) was 8% and the growth inhibition ([9]; at 1.2 µM) was -23%. It also gave a growth inhibition ([9]; at 3.7 µM) of -29%, a growth inhibition [9, 16] of 22% and a growth inhibition ([9]; at 11.0 µM) of -36%. For the same molecule, the growth inhibition ([9]; at 33.0 µM) was -35%, the growth inhibition [9, 17] was 51% and the growth inhibition ([9]; at 50.0 µM) was 64.9%. It also gave a growth inhibition ([9]; at 100.0 µM) of 37%, a growth inhibition ([10]; at 1.2 µM) of -19% and a growth inhibition ([10]; at 3.7 µM) of -46%. The growth inhibition ([10]; at 11.0 µM) was -19%, the growth inhibition ([10]; at 33.0 µM) was -14% and the growth inhibition ([10]; at 100.0 µM) was 25%. For the same molecule, the growth inhibition ([11]; at 1.2 µM) was -61%, the growth inhibition ([11]; at 3.7 µM) was -74% and the growth inhibition ([11]; at 11.0 µM) was -56%. For the same molecule, the growth inhibition ([11]; at 33.0 µM) was -20%, the growth inhibition ([11]; at 100.0 µM) was 37% and the growth inhibition ([12]; at 1.2 µM) was -42%. The growth inhibition ([12]; at 3.7 µM) was -33%, the growth inhibition ([12]; at 11.0 µM) was -34% and the growth inhibition ([12]; at 33.0 µM) was 14%. For the same molecule, the growth inhibition ([12]; at 100.0 µM) was 54%, the growth inhibition [13, 16] was 47% and the growth inhibition [13, 17] was 97% (active). For the same molecule, the growth inhibition ([13]; at 50.0 µM) was 45.8%, the growth inhibition ([14]; at 1.2 µM) was -55% and the growth inhibition ([14]; at 3.7 µM) was -62%. The growth inhibition ([14]; at 11.0 µM) was -47%, the growth inhibition ([14]; at 33.0 µM) was 8% and the growth inhibition ([14]; at 100.0 µM) was 57%.
